In PMC5700166:

Target: T1, GST-Dm-Relish (Drosophila melanogaster, UniProt Q94527 99-473)
T1 sequence: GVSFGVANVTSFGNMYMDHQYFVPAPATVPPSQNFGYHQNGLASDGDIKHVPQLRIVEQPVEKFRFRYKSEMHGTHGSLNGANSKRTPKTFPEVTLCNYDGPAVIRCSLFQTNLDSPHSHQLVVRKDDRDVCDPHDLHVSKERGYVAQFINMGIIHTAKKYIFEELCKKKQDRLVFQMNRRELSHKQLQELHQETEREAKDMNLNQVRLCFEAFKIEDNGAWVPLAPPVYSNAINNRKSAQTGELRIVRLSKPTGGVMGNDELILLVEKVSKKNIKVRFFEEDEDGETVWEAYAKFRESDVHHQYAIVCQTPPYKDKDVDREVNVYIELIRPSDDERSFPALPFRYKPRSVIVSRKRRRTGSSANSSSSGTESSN
Assay: protein-binding microarray (PBM); PBM: ~300 nM protein, 6 mM HEPES pH 7.8, 80 mM KCl, 0.5 mM EDTA, 0.5 mM EGTA, 6% glycerol, 35 ng/ul poly-dIdC, 1% milk, 1 h, room temperature; Ap Aiptasia and Nv Nematostella (sea anemones) / Co Capsaspora / Aq Amphimedon (sponge) / Dm Drosophila / Hu human; RHD is the Rel homology domain; high values mean tight binding
Details: dsDNA, one strand shown

| Sequence | binding signal |
| --- | --- |
| CCGATTAACATCAGGAATTACACTGATGTTAATCGGGTCTTGATTCGCTTGACGCTGCTG | 3.55 z-score |
| CCGATTAACATCACGTTTTTTCCTGATGTTAATCGGGTCTTGATTCGCTTGACGCTGCTG | 1.57 z-score |
| CCGATTAACATCACGGAATTCACTGATGTTAATCGGGTCTTGATTCGCTTGACGCTGCTG | 2.4 z-score |
| CCGATTAACATCACGTAAAATCCTGATGTTAATCGGGTCTTGATTCGCTTGACGCTGCTG | 1.05 z-score |
| CCGATTAACATCAAAATTCCATGTGATGTTAATCGGGTCTTGATTCGCTTGACGCTGCTG | 1.36 z-score |
| CCGATTAACATCAGGAAAAATACTGATGTTAATCGGGTCTTGATTCGCTTGACGCTGCTG | 1.36 z-score |
| CCGATTAACATCAGGAAAATACATGATGTTAATCGGGTCTTGATTCGCTTGACGCTGCTG | 4.66 z-score |
| CCGATTAACATCACGTGAATTCCTGATGTTAATCGGGTCTTGATTCGCTTGACGCTGCTG | 2.84 z-score |
| CCGATTAACATCAGTGAACCACATGATGTTAATCGGGTCTTGATTCGCTTGACGCTGCTG | 5.69 z-score |
| CCGATTAACATCAGAAAATTACATGATGTTAATCGGGTCTTGATTCGCTTGACGCTGCTG | 3.43 z-score |
| CCGATTAACATCAGGATTTTACATGATGTTAATCGGGTCTTGATTCGCTTGACGCTGCTG | 3.35 z-score |
| CCGATTAACATCAATGGATTTCCTGATGTTAATCGGGTCTTGATTCGCTTGACGCTGCTG | 1.12 z-score |
| CCGATTAACATCAGTACATTCCATGATGTTAATCGGGTCTTGATTCGCTTGACGCTGCTG | 2.01 z-score |
| CCGATTAACATCATGTGGTTCTCTGATGTTAATCGGGTCTTGATTCGCTTGACGCTGCTG | 1.1 z-score |
| CCGATTAACATCAGAGTAATTCCTGATGTTAATCGGGTCTTGATTCGCTTGACGCTGCTG | 2.26 z-score |
| CCGATTAACATCACGGAAAATACTGATGTTAATCGGGTCTTGATTCGCTTGACGCTGCTG | 1.21 z-score |
| CCGATTAACATCACGGAATGTACTGATGTTAATCGGGTCTTGATTCGCTTGACGCTGCTG | 1.8 z-score |
| CCGATTAACATCATTTACATTCGTGATGTTAATCGGGTCTTGATTCGCTTGACGCTGCTG | 1.06 z-score |
| CCGATTAACATCACAAGAATTCCTGATGTTAATCGGGTCTTGATTCGCTTGACGCTGCTG | 1.19 z-score |
| CCGATTAACATCAAAATTCCAATTGATGTTAATCGGGTCTTGATTCGCTTGACGCTGCTG | 1.02 z-score |

| Sequence | binding signal |
| --- | --- |
| CCGATTAACATCAGGAAAATTACTGATGTTAATCGGGTCTTGATTCGCTTGACGCTGCTG | 1.67 z-score |
| CCGATTAACATCAAAAATTCCATTGATGTTAATCGGGTCTTGATTCGCTTGACGCTGCTG | 1.66 z-score |
| CCGATTAACATCACCTCTCGCGCTGATGTTAATCGGGTCTTGATTCGCTTGACGCTGCTG | 1.25 z-score |
| CCGATTAACATCACGTACATTCCTGATGTTAATCGGGTCTTGATTCGCTTGACGCTGCTG | 1.63 z-score |
| CCGATTAACATCAGTATTTTCCATGATGTTAATCGGGTCTTGATTCGCTTGACGCTGCTG | 1.33 z-score |
| CCGATTAACATCAGGAATTTATATGATGTTAATCGGGTCTTGATTCGCTTGACGCTGCTG | 1 z-score |
| CCGATTAACATCAAAGGAAATTCTGATGTTAATCGGGTCTTGATTCGCTTGACGCTGCTG | 1.56 z-score |
| CCGATTAACATCAGTAAACTCCATGATGTTAATCGGGTCTTGATTCGCTTGACGCTGCTG | 1.1 z-score |
| CCGATTAACATCAGCATCCACGGTGATGTTAATCGGGTCTTGATTCGCTTGACGCTGCTG | 1.01 z-score |
| CCGATTAACATCACGTAAACTCCTGATGTTAATCGGGTCTTGATTCGCTTGACGCTGCTG | 1.72 z-score |
| CCGATTAACATCACAAAATTCCATGATGTTAATCGGGTCTTGATTCGCTTGACGCTGCTG | 1.67 z-score |
| CCGATTAACATCACGTTATTTCCTGATGTTAATCGGGTCTTGATTCGCTTGACGCTGCTG | 1.09 z-score |
| CCGATTAACATCACAGGAAATCCTGATGTTAATCGGGTCTTGATTCGCTTGACGCTGCTG | 1.25 z-score |
| CCGATTAACATCAGGAATATACATGATGTTAATCGGGTCTTGATTCGCTTGACGCTGCTG | 2.59 z-score |
| CCGATTAACATCAGGAAATAACATGATGTTAATCGGGTCTTGATTCGCTTGACGCTGCTG | 2.04 z-score |
| CCGATTAACATCAAGTAATTTTCTGATGTTAATCGGGTCTTGATTCGCTTGACGCTGCTG | 1.86 z-score |
| CCGATTAACATCAAGTGATTTCCTGATGTTAATCGGGTCTTGATTCGCTTGACGCTGCTG | 4.18 z-score |
| CCGATTAACATCACCCGAGTGCGTGATGTTAATCGGGTCTTGATTCGCTTGACGCTGCTG | 1.01 z-score |
| CCGATTAACATCAGGAAATCACATGATGTTAATCGGGTCTTGATTCGCTTGACGCTGCTG | 7.1 z-score |
